Our source for the AmpC inhibition values is the supplement of paper PMC10011410.

The subject of the test is AmpC beta-lactamase (E. coli). Kind of test: AmpC inhibition relative to DMSO; higher = more inhibition. As for the experimental part:
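Aggregation counter-screen: inhibition of E. coli AmpC beta-lactamase (5 nM, nitrocefin substrate, 50 mM sodium phosphate pH 7.0, RT, 5 min) by KAT inhibitors at 4, 11, 33 and 100 uM, with or without 0.01% Triton X-100. Percent inhibition is relative to DMSO controls. Four technical replicates.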

Where [1] appears, read: 4 µM, detergent: 0.01% Triton X-100.
[2] abbreviates: 11 µM, detergent: 0.01% Triton X-100.
[3] abbreviates: 33 µM, detergent: 0.01% Triton X-100.
Where [4] appears, read: 100 µM, detergent: 0.01% Triton X-100.
[5] abbreviates: 100 µM, detergent: no detergent.

± gives the standard deviation of the averaged measurements.

In the case of `COc1cc(/C=C/C(=O)CC(=O)/C=C/c2ccc(O)c(OC)c2)ccc1O`, the AmpC inhibition under setting [1] was found to be 10.4 ± 4.2%; the AmpC inhibition (4 µM, detergent: no detergent) was 5.89 ± 9%; the AmpC inhibition under setting [2] was 5.4 ± 4.4%; the AmpC inhibition (11 µM, detergent: no detergent) worked out at 39.2 ± 7.2%; the AmpC inhibition under setting [3] was -1.8 ± 2.5%; the AmpC inhibition (33 µM, detergent: no detergent) amounted to 71.1 ± 12%. In addition, the AmpC inhibition is -2.46 ± 13% under setting [4] and 67.3 ± 7.6% under setting [5].
In the case of `CNC(=O)Nc1ccc2c(c1)[C@@]1(CC2)OC(=O)N(CC(=O)N(Cc2ccc(F)cc2)[C@@H](C)C(F)(F)F)C1=O`, the AmpC inhibition is 9.1 ± 0.37% under setting [1]; 2.44 ± 8.2% (4 µM, detergent: no detergent); 6.71 ± 1% under setting [2]; 7.48 ± 3.8% (11 µM, detergent: no detergent); -0.0601 ± 2.8% under setting [3]; -5.13 ± 2% (33 µM, detergent: no detergent). The AmpC inhibition runs as follows: under setting [4], -4.9 ± 5.7%; under setting [5], -1.81 ± 4.7%.
Regarding `C=C(C)[C@@H](CC=C(C)C)C[C@@]12C[C@@H](CC=C(C)C)C(C)(C)[C@@](CC=C(C)C)(C(=O)/C(=C(\O)c3ccc(O)c(O)c3)C1=O)C2=O`, the AmpC inhibition by setting is: under setting [1], 13.6 ± 17%; (4 µM, detergent: no detergent) 0.481 ± 8.4%; under setting [2], -2 ± 19%; (11 µM, detergent: no detergent) 17.9 ± 7.4%; under setting [3], 5.26 ± 8.2%; (33 µM, detergent: no detergent) 63 ± 4.7%. Besides, the AmpC inhibition is -8.29 ± 6.4% under setting [4] and 97.95 ± 0.64% under setting [5].
For the compound `O=C1/C(=C/c2ccc(O)c(Br)c2)CCC/C1=C\c1ccc(O)c(Br)c1`, the AmpC inhibition came to 4.59 ± 5% under setting [1]; 7.44 ± 6.5% (4 µM, detergent: no detergent); 9.28 ± 8.5% under setting [2]; 55.4 ± 9.9% (11 µM, detergent: no detergent); 5.98 ± 3.4% under setting [3]; 78.6 ± 1.3% (33 µM, detergent: no detergent). The AmpC inhibition reads like this: under setting [4], -4.62 ± 5.8%; under setting [5], 81.8 ± 1.7%.
Turning to `Cl.Cl.O=C(O)Cn1nnc(-c2ccc(CN(CCCCOc3ccc(CN4CCCC4)cc3)CCc3ccccc3)cc2)n1`, the AmpC inhibition runs as follows: under setting [1], 7.51 ± 5.3%; (4 µM, detergent: no detergent) -18.8 ± 5%; under setting [2], 6.13 ± 8.3%; (11 µM, detergent: no detergent) -17.6 ± 4.2%; under setting [3], 3.69 ± 2.6%; (33 µM, detergent: no detergent) -26.9 ± 12%. For the same compound, the AmpC inhibition was 11 ± 6.5% under setting [4] and 5.89 ± 17% under setting [5].
